Our source for the growth values is PubChem BioAssay (NCI).

The panel holds about 83,000 compounds, 20% with a hit somewhere; the sample as a whole holds those more often.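 Growth was measured after 48 h exposure to one concentration of compound in 96-well plates. Values under 10 count as active.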 The source made the active and inactive calls.

One experiment deals with NCI-H522 lung. The experiment in a line: NCI-60 one-dose screen, 48 h (100 = growth as untreated, 0 = no growth, -100 = all killed). Particulars: 10 µM.
On to `COc1ccc(C2c3sc4ccc(C)cc4c3Oc3nc(N)nc(N)c32)cc1` (centres undefined), for which the growth is 57.2% (inactive). Regarding `Cc1cc(N=C2NC(=O)S/C2=C\c2ccc(F)cc2)n[nH]1`, the growth was -8.95% (active). For the molecule `Cn1cc(-c2nnc(N)nc2-c2c[nH]c3ccccc23)c2cc(Br)cnc21`, the growth was 15.1% (inactive). On to `O=C(CC(=O)Nc1ccc(Oc2ncnc3scc(Nc4n[nH]c(=S)s4)c23)cc1)Nc1ccc(Cl)cc1`, for which the growth was 55.2% (inactive). In the case of `O=C1NC2C=CC=CC2/C1=C1/SC(=S)N(C2CC(=O)N(c3ccc(Br)cc3)C2=O)C1=O` (centres undefined), the growth was 68.7% (inactive). Turning to `CC1(C)CC(=O)C2=C(C1)N(Cc1ccc(C(=O)O)cc1)C1=C(C(=O)CC(C)(C)C1)C2c1ccc(Cl)cc1`, the growth was 84.9% (inactive).

Regarding `Cc1ccc2c(c1)C(=O)/C(=C/c1ccc([N+](=O)[O-])cc1)S2`, the growth is 82.5% (inactive). The same measure, in the same setting: the value for `O=C(Nc1ccc(OCc2ccc(Cl)cc2)cc1)Nc1ccc(Cl)c(C(F)(F)F)c1` was -16.7% (active); that for `Cn1cc(-c2nc(N)nnc2-c2c[nH]c3ccccc23)c2cc(Br)cnc21` was -36.5% (active).

Turning to `O=C(CSc1nc2ccccc2c(=O)n1-c1ccc(Cl)cc1)Nc1ccc(-c2nc3ccccc3[nH]2)cc1`, the growth is 15.9% (inactive).

On to `Cc1ccc2c(c1)C(=O)/C(=C/c1c[nH]c3ccccc13)S2`, for which the growth was 11.2% (inactive). `COc1cccc(O)c1/C=C1\SCc2cc3c(OC)cccc3[o+]c21`: the growth was 102% (inactive). For the molecule `COc1cc(C2CC(c3ccc(Oc4ccc(Cl)cc4)cc3)=NN2c2nc(-c3ccc(Cl)cc3)c(C#N)c(N3CCOCC3)n2)cc(OC)c1OC` (centres undefined), the growth is 92.4% (inactive). As for `O=C(Nc1ccc(OCC(=O)c2ccc(Cl)cc2)cc1)Nc1ccc(Cl)c(C(F)(F)F)c1`, the growth is -12.4% (active).

With `Cc1ccc2sc3c(c2c1)Oc1nc[nH]c(=O)c1C3c1cccc(F)c1` (centres undefined), the growth is 82.8% (inactive). As to `Cc1cc(N=C2NC(=O)/C(=C/c3cc(C(C)(C)C)c(O)c(C(C)(C)C)c3)S2)n[nH]1`, the growth is -26.1% (active). As for `COc1ccc(C2c3sc4ccc(C)cc4c3Oc3nc[nH]c(=O)c32)cc1` (centres undefined), the growth is 42.7% (inactive). With `COc1cccc(C(=O)CSc2nc(-c3ccc(OCc4ccccc4)c(OC)c3)c(C#N)c(=O)[nH]2)c1`, the growth was 78.9% (inactive).

For `Cc1ccc(COc2ccc(NC(=O)Nc3ccc(Cl)c(C(F)(F)F)c3)cc2)cc1`, the growth is 44.9% (inactive). The same measure, in the same setting: the value for `CC(C)(C)c1cc(/C=C2\S/C(=N/c3ncn[nH]3)NC2=O)cc(C(C)(C)C)c1O` was -23.9% (active).

With `Cn1cc(/C=C(/SS/C(=C/c2cn(C)c3cccc(C(=O)O)c23)C(=O)O)C(=O)O)c2c(C(=O)O)cccc21`, the growth is 92.6% (inactive). Consider `COc1ccc(C(=O)COc2ccc(NC(=O)Nc3ccccc3)cc2)cc1`, for which the growth was 58.2% (inactive). Consider `CCn1c(SCC(=O)Nc2ccc(-c3nc4ccccc4[nH]3)cc2)nc2ccccc2c1=O`, for which the growth was -74.2% (active). As for `O=C(Nc1ccc(OCc2ccc(F)cc2)cc1)Nc1ccc(Cl)c(C(F)(F)F)c1`, the growth is -20.8% (active). For `O=C(CC(=O)Nc1ccc(Oc2ncnc3scc(Nc4n[nH]c(=S)s4)c23)cc1)Nc1ccc(Br)cc1`, the growth is 89.6% (inactive).

Take `COc1ccc(C(=O)COc2ccc(NC(=O)Nc3ccc(Cl)c(C(F)(F)F)c3)cc2)cc1`: the growth was -43.2% (active). `O=C(Nc1ccc(Oc2ncnc3scc(Nc4n[nH]c(=S)s4)c23)cc1)C1(C(=O)Nc2cccc(C(F)(F)F)c2)CC1`: the growth is 94.1% (inactive). Turning to `O=C1NC(=S)S/C1=C\c1cn(-c2ccccc2)nc1-c1ccc([N+](=O)[O-])cc1`, the growth is -4.14% (active).

For `O=C(CSc1nc2ccccc2c(=O)n1-c1ccc(Cl)cc1)Nc1ccc(-c2nc3ccc([N+](=O)[O-])cc3[nH]2)cc1`, the growth is 32.7% (inactive).

In the next experiment the test system is A549/ATCC NSCLC. The experiment is described as above. The conditions noted are these: 10 µM.
In the case of `COc1ccc(C2c3sc4ccc(C)cc4c3Oc3nc(N)nc(N)c32)cc1` (centres undefined), the growth was 92.2% (inactive). Turning to `Cc1cc(N=C2NC(=O)S/C2=C\c2ccc(F)cc2)n[nH]1`, the growth was 18.9% (inactive). `Cn1cc(-c2nnc(N)nc2-c2c[nH]c3ccccc23)c2cc(Br)cnc21`: the growth was 55.1% (inactive). Regarding `O=C(CC(=O)Nc1ccc(Oc2ncnc3scc(Nc4n[nH]c(=S)s4)c23)cc1)Nc1ccc(Cl)cc1`, the growth was 83% (inactive). Take `O=C1NC2C=CC=CC2/C1=C1/SC(=S)N(C2CC(=O)N(c3ccc(Br)cc3)C2=O)C1=O` (centres undefined): the growth is 99% (inactive). The same measure, in the same setting: with `CC1(C)CC(=O)C2=C(C1)N(Cc1ccc(C(=O)O)cc1)C1=C(C(=O)CC(C)(C)C1)C2c1ccc(Cl)cc1` the figure was 99.3% (inactive). With `Cc1ccc2c(c1)C(=O)/C(=C/c1ccc([N+](=O)[O-])cc1)S2`, the growth is 99.6% (inactive).

Turning to `O=C(Nc1ccc(OCc2ccc(Cl)cc2)cc1)Nc1ccc(Cl)c(C(F)(F)F)c1`, the growth was 16.2% (inactive).

`Cn1cc(-c2nc(N)nnc2-c2c[nH]c3ccccc23)c2cc(Br)cnc21`: the growth is 16.4% (inactive). With `O=C(CSc1nc2ccccc2c(=O)n1-c1ccc(Cl)cc1)Nc1ccc(-c2nc3ccccc3[nH]2)cc1`, the growth is -16.8% (active). As to `Cc1ccc2c(c1)C(=O)/C(=C/c1c[nH]c3ccccc13)S2`, the growth is 64.6% (inactive). With `COc1cccc(O)c1/C=C1\SCc2cc3c(OC)cccc3[o+]c21`, the growth was 108% (inactive). As for `COc1cc(C2CC(c3ccc(Oc4ccc(Cl)cc4)cc3)=NN2c2nc(-c3ccc(Cl)cc3)c(C#N)c(N3CCOCC3)n2)cc(OC)c1OC` (centres undefined), the growth is 97.9% (inactive). Consider `O=C(Nc1ccc(OCC(=O)c2ccc(Cl)cc2)cc1)Nc1ccc(Cl)c(C(F)(F)F)c1`, for which the growth is 24.3% (inactive).

In the case of `Cc1ccc2sc3c(c2c1)Oc1nc[nH]c(=O)c1C3c1cccc(F)c1` (centres undefined), the growth was 98.7% (inactive). As to `Cc1cc(N=C2NC(=O)/C(=C/c3cc(C(C)(C)C)c(O)c(C(C)(C)C)c3)S2)n[nH]1`, the growth was 9.9% (active). As to `COc1ccc(C2c3sc4ccc(C)cc4c3Oc3nc[nH]c(=O)c32)cc1` (centres undefined), the growth is 97.9% (inactive). With `COc1cccc(C(=O)CSc2nc(-c3ccc(OCc4ccccc4)c(OC)c3)c(C#N)c(=O)[nH]2)c1`, the growth was 98.5% (inactive). On to `Cc1ccc(COc2ccc(NC(=O)Nc3ccc(Cl)c(C(F)(F)F)c3)cc2)cc1`, for which the growth is 64.7% (inactive). For the molecule `O=C(O)CCN1C(=O)/C(=C/C=C/c2ccc([N+](=O)[O-])o2)SC1=S`, the growth was 10.4% (inactive). `CC(C)(C)c1cc(/C=C2\S/C(=N/c3ncn[nH]3)NC2=O)cc(C(C)(C)C)c1O`: the growth is 15.4% (inactive). `Cn1cc(/C=C(/SS/C(=C/c2cn(C)c3cccc(C(=O)O)c23)C(=O)O)C(=O)O)c2c(C(=O)O)cccc21`: the growth was 99.6% (inactive).

`COc1ccc(C(=O)COc2ccc(NC(=O)Nc3ccccc3)cc2)cc1`: the growth was 80.9% (inactive).

For `CCn1c(SCC(=O)Nc2ccc(-c3nc4ccccc4[nH]3)cc2)nc2ccccc2c1=O`, the growth was -71.2% (active). As for `O=C(Nc1ccc(OCc2ccc(F)cc2)cc1)Nc1ccc(Cl)c(C(F)(F)F)c1`, the growth was 16.4% (inactive).

With `O=C(CC(=O)Nc1ccc(Oc2ncnc3scc(Nc4n[nH]c(=S)s4)c23)cc1)Nc1ccc(Br)cc1`, the growth is 101% (inactive).

As for `COc1ccc(C(=O)COc2ccc(NC(=O)Nc3ccc(Cl)c(C(F)(F)F)c3)cc2)cc1`, the growth was 18.5% (inactive).

For `O=C(Nc1ccc(Oc2ncnc3scc(Nc4n[nH]c(=S)s4)c23)cc1)C1(C(=O)Nc2cccc(C(F)(F)F)c2)CC1`, the growth is 92.5% (inactive). For `O=C1NC(=S)S/C1=C\c1cn(-c2ccccc2)nc1-c1ccc([N+](=O)[O-])cc1`, the growth was 15.2% (inactive).

On to `O=C(CSc1nc2ccccc2c(=O)n1-c1ccc(Cl)cc1)Nc1ccc(-c2nc3ccc([N+](=O)[O-])cc3[nH]2)cc1`, for which the growth is 50.2% (inactive).
